# Source: PubChem BioAssay (National Center for Advancing Translational Sciences (NCATS))
# Hits are enriched below; roughly 9.4% of the tested compounds scored in any of these assays.
# IMPase cell inh = qHTS Assay for Identifying the Cell-Membrane Permeable IMPase Inhibitors | Inositol monophosphatase 1 (Rattus norvegicus), P97697 | inhibition (IP1 accumulation), % at 46.1 µM | 120,000 tested, under 10 active | CHO-M1 cells, IP1 accumulation, HTRF TR-FRET ratio; active = well fitted curve in the direction sought with a large enough effect in the signal ratio, not every such curve was filed as active; inconclusive = small, poorly fitted or top-dose-only effect, or a change in a side signal; inactive = no such curve, though single readings can be large or run the other way; the % refers to the signal ratio;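 also: cells stimulated with carbachol in lithium chloride buffer; plate controls were DMSO basal wells for no effect and reference inhibitor wells for full effect; higher means more IMPase inhibition seen as more IP1 and lower FRET ratio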
# Target sequence (P97697 whole entry, looked up): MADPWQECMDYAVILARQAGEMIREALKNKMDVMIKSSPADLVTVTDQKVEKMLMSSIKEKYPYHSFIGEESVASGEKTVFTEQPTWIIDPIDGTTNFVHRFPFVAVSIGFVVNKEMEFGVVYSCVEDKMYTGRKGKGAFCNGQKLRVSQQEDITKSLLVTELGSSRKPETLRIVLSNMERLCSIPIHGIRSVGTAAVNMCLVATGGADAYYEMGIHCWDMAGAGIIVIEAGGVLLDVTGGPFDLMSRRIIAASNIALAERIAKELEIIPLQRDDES
#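 Cellular IMPase inhibition is scored as a rise in cytosolic IP1, detected by competitive TR-FRET between d2-labelled IP1 and a europium anti-IP1 antibody. M1-expressing CHO cells were stimulated with carbachol for 30 min at 37C, with lithium (50 mM LiCl) present in the buffer.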
# ALDH1A1 block = qHTS Assay for Inhibitors of Aldehyde Dehydrogenase 1 (ALDH1A1); Aldehyde dehydrogenase 1A1 (Homo sapiens), P00352; Purified ALDH1A1, NADH fluorescence, propionaldehyde substrate; Potency, µM (doses to about 75.3 µM), for the others: top-dose activity, negative = inhibition, usual class: inhibitors; 220,000 tested, 7.3% active; AID 1030, 2008; active = well fitted inhibition curve with a large enough effect, not every such curve was filed as active; inconclusive = small, poorly fitted or top-dose-only effect, or another doubt; inactive = no such curve, though single readings can be large or run the other way;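 also: potency is read from the fitted curve at half-maximal effect; plate controls were no enzyme wells and a reference inhibitor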
# Target sequence (P00352 whole entry, looked up): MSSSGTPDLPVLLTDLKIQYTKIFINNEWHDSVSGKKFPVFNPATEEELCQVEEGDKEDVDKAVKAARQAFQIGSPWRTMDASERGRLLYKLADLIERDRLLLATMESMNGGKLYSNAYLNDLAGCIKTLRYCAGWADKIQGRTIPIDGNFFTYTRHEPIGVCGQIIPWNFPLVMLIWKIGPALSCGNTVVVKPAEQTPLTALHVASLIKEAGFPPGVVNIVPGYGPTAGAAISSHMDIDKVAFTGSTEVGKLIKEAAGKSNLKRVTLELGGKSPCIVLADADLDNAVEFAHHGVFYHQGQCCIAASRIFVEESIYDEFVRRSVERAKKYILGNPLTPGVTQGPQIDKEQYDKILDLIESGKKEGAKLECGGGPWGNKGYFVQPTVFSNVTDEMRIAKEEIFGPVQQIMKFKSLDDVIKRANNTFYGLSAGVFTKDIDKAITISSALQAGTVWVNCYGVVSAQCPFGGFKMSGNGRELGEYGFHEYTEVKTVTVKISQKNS
# HPGD inh = qHTS Assay for Inhibitors of HPGD (15-Hydroxyprostaglandin Dehydrogenase); Potency, µM, inactives show at the highest dose activity change, negative = inhibition, usual class: inhibitors; purified HPGD, NADH fluorescence kinetic, PGE2 substrate; 150,000 tested, 4.3% active; 15-hydroxyprostaglandin dehydrogenase [NAD(+)] (Homo sapiens), P15428; active = well fitted inhibition curve with a large enough effect, not every such curve was filed as active; inconclusive = small, poorly fitted or top-dose-only effect, or another doubt; inactive = no such curve, though single readings can be large or run the other way; also: potency is read from the fitted curve at half-maximal effect; % is scaled to controls: 0 for no effect and ±100 for the full control effect
#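 20 nM HPGD preincubated 15 min at room temperature with compound in 50 mM Tris-HCl pH 8, 0.01% Tween 20. Started with 1 mM NAD+ and 30 uM prostaglandin E2; NADH fluorescence (360/450 nm) read 5 times over 30-s intervals, last minus first.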
# HTT ATP protect = qHTS Multiplex Assay to Identify Dual Action Probes in a Cell Model of Huntington: Cytoprotection (ATP). PC12 HTT-Q103 induced, cytoprotection, ATP luminescence, 40 h. Potency, µM (doses to about 56.4 µM), without a hit: cytoprotection (ATP increase), actives largely listed as activators. 230,000 tested, 0.14% active; also: potency is read from the fitted curve at half-maximal effect; % of control where 0% means no effect; nearly all actives have a fitted effect of over 45% in size
#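 ATP quantification (ATPlite) reports survival of PC12 cells in which tebufenozide, 100 nM final, switches on Htt exon 1 with 103 glutamines linked to GFP; compounds are titrated.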
# HTT aggregate = qHTS Multiplex Assay to Identify Dual Action Probes in a Cell Model of Huntington: Aggregate Formation (GFP). PC12 HttQ103-GFP aggregates, Acumen cytometry, 40 h. Potency, µM (highest dose often 46.1 µM), without a hit: at the top dose activity change, negative = inhibition, hits mostly inhibitors. 220,000 tested, 1.1% active; also: potency is read from the fitted curve at half-maximal effect; % is scaled to controls: 0 for no effect and ±100 for the full control effect; nearly all actives have a fitted effect of over 60% in size
#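 Aggregates are detected as GFP objects 1–25 µm with signal 6 STDEV over background in lysates of induced PC12 cells. These carry Huntingtin exon 1 with 103 glutamines fused to GFP under an ecdysone promoter; compounds titrated.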
# IMPase Li cell = qHTS Assay for Identifying the Cell-Membrane Permeable IMPase Inhibitors: Potentiation with Lithium | CHO-M1 cells, IP1 TR-FRET (IP-One), carbachol + lithium | Potency, µM (titrated, usually from 59.4 µM), without a hit: top-dose activity, negative = IMPase inhibition, usual class: inhibitors | 210,000 tested, 0.35% active | AID 1457, 2008;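 also: IP1 builds up when IMPase is blocked and the TR-FRET signal falls; potency is read from the fitted curve at half-maximal effect; plate controls were basal vehicle for no effect and high inhibitor control for full effect; nearly all actives have a fitted effect of over 50% in size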
#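 CHO cells stably expressing M1 receptor (2000/well) were cultured 16–30 h, then exposed to compounds with a small lithium addition for 30 min at 37C. IP1 was measured by TR-FRET competition; AC50 from Hill fits.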
# * = called active by the depositor; ? = inconclusive; nt = no result shown; [ ] = remark or other dose. Unless noted, calls follow the shape of the dose curve; as a rule, active = well fitted curve in the direction sought with a large enough effect; inconclusive = small, poorly fitted or top-dose-only effect, or another doubt; inactive = no such curve, though single readings can be large; an effect the other way counts as inactive or inconclusive.
SMILES,IMPase cell inh,ALDH1A1 block,HPGD inh,HTT ATP protect,HTT aggregate,IMPase Li cell
O=C(O)CNCCc1ccccc1,nt,12.6%[13.5 µM],-5.3%,0.1%[10 µM],nt,4.8%
O=C(Nc1ccc(F)cc1)Nc1cc(OCC(F)(F)F)cc(OCC(F)(F)F)c1,11.7,8.7%,-3.6%,-67.2%[10 µM],3.55µM*,7.6%
COc1ccc(C(=O)N2c3ccccc3C(C)(c3ccc(Cl)cc3)CC2(C)C)cc1 (configuration not stated),6.7,nt,nt,nt,nt,nt
CSc1nc(-c2ccccc2)cc(C)c1C#N,nt,?,nt,19.3%[10 µM],-3.7%[9.22 µM],?
CC(C)CO/N=C1/C[C@@H](O)[C@@H](O)[C@@H]2[C@@H]3C(=O)N([C@@H](C)c4ccccc4)C(=O)[C@H]3CC[C@@H]12,nt,7.8%[13.5 µM],nt,-9.8%[10 µM],nt,nt
COCCCNC(=O)/C=C/c1cccc(Cl)c1,-1.9,0.9%,28.2µM*,-11.5%,4.5%,-2.6%[38.3 µM]
CC1=CC(=O)C2=C(C)CC[C@@H]3[C@H](OC(=O)[C@H]3C)[C@H]12,nt,nt,nt,-22.7%,nt,nt
CC(C)C1=CC2=CCC3[C@@](C)(CCC[C@@]3(C)C(=O)O)C2CC1 (some centres not stated),nt,-11.7%,-6.9%,nt,nt,-1.6%
Cc1cccc(NCCC(=O)c2ccc([N+](=O)[O-])cc2)c1C,nt,0.178µM*,nt,-48.7%,4.6%[9.22 µM],5.5%
CC(O)C1CCC2C3CCC4CC(O)CCC4(C)C3CCC12C (configuration not stated),nt,nt,nt,-85.7%,12.1%,nt
COc1cccc(/C=C/C(=O)OCC(=O)c2cc(C)n(CC3CCCO3)c2C)c1OC (configuration not stated),-7.3,?,nt,17.7%[10 µM],13.2%,nt
CN1CCN(c2ccc(NC(=O)c3ccc(-c4cccc([N+](=O)[O-])c4)o3)cc2)CC1,nt,-3.4%,nt,-180.7%,-29.9%,22.7%
COc1cc(C)cc2c(-c3c(O)cc(O)c4c3C[C@H](C)N[C@@H]4C)cc(-c3cc(-c4c(O)cc(O)c5c4C[C@H](C)N[C@@H]5C)c4cc(C)cc(OC)c4c3O)c(O)c12,nt,?,-11.8%,7.5%[10 µM],nt,8.4%
COc1ccc(-c2nc3cnc(OCc4ccccc4)nc3n(CCC#N)c2=O)cc1,nt,?,nt,?,nt,22.4µM*
CCOc1ccc(CCN2C(=O)C3C4C=CC(C4)C3C2=O)cc1OCC (configuration not stated),16.1,3.55µM*,-12.4%,-8.9%[10 µM],11.0%,31.5%[38.3 µM]
Cc1cccc(-c2n[nH]c(=S)n2/N=C/c2ccc(C)o2)c1,nt,?,15.8µM*,nt,17.5%,9.9%
CC(NC(=O)c1cc2c(s1)CCCC2)C(C)(C)C (configuration not stated),0.8,-4.4%,14.1µM*,10.9%,0.5%,10.8%[38.3 µM]
CCOC(=O)C1=C2NC(=O)c3ccccc3N2C(=O)C1,nt,25.1µM*,nt,?,-10.2%,-1.2%
CCCC/C=C/C(NC(=O)c1cccs1)c1ccccc1 (configuration not stated),nt,?,-15.8%,25.8%,nt,16.5%
COC(=O)c1sc(N2C(=O)C(O)=C(C(=O)c3ccc(C)o3)C2c2ccc(F)cc2)nc1C (configuration not stated),?,?,8.91µM*,-9.9%[10 µM],11.1%,7.94µM*
O=C(O)CCCCCN1C(=O)/C(=C\c2ccc(-c3ccc(Cl)cc3)o2)SC1=S,nt,nt,nt,-16.7%[10 µM],29.9%[9.22 µM],nt
COc1ccc(CCNC(=O)c2ccc3nc(-c4ccco4)c(-c4ccco4)nc3c2)cc1OC,?,0.316µM*,?,3.3%[10 µM],?,27.6%[38.3 µM]
CN1C(=O)/C(=C/c2ccc(O)c([N+](=O)[O-])c2)NC1=S,nt,11.2µM*,nt,2.4%[10 µM],18.1%[9.22 µM],14.7%
O=C(O)CC(=O)Nc1ccccc1,-7.2,-2.6%,-2.0%,-3.0%,-1.4%,5.3%[38.3 µM]
CC(C)NC(=O)CSCc1ccccc1Cl,-0.1[1.84 µM],-3.9%,-16.5%,-4.8%[10 µM],-2.4%,18.2%[38.3 µM]
SMILES,IMPase cell inh,ALDH1A1 block,HPGD inh,HTT ATP protect,HTT aggregate,IMPase Li cell
O=C1c2nc3ccccn3c2C(=O)N1Cc1ccccc1,7.6,17.8µM*,?,-1.4%[10 µM],-11.8%,?
CCN(CC)CCNc1ccc(CO)c2sc3ccccc3c(=O)c12,-1.7[20.6 µM],-1.9%,-7.4%,-331.3%,12.6µM*,13.4%
C=CCN1CCN(c2nc3ccccc3nc2C#N)CC1,-3.2,6.1%,-5.2%,-60.2%,nt,-11.0%
CC(/C=N/n1c(C2CCCCC2)n[nH]c1=S)=C\c1ccccc1,-8.2,-7.8%,?,10.7%,-7.5%,-4.1%[38.3 µM]
C=CCC(O)c1ccccc1 (configuration not stated),nt,7.5%,-6.9%,?,nt,-1.5%
Cc1cccc(NC(=O)/C(=C/c2cccc([N+](=O)[O-])c2)NC(=O)c2cccs2)c1,10.9,10.9%,-6.1%,-12.9%[10 µM],20.4%,11.1%
COc1ccc(OC)c(C2CC(=O)NC(SC)=C2C#N)c1 (configuration not stated),-3.9,-6.2%,-16.5%,-21.5%,22.4%,6.8%[38.3 µM]
Cc1ccc(C2C(C#N)=C(N)SC(N)=C2C#N)cc1,?,22.4µM*,-16.4%,-19.4%[10 µM],10.2%,?
Cc1cc2cc(CN(CCCO)S(=O)(=O)c3cccc4nsnc34)c(=O)[nH]c2cc1C,5.6,-1.2%,-11.6%,3.9%,3.0%,-1.5%[38.3 µM]
COc1cc2cccc(OC)c(=O)c2c(O)c1OC,nt,8.5%,-0.5%,-22.3%[10 µM],18.7%,4.5%
COc1cccc(C2CC(=O)N3CN(c4cccc(Cl)c4C)CSC3=C2C#N)c1OC (configuration not stated),-4.1,3.16µM*,7.94µM*,-3.6%,21.6%,-1.5%[38.3 µM]
Cc1ccc(CN2CCc3c(OCC(=O)Nc4cccc(C)c4C)cccc3C2=O)cc1,nt,25.1µM*,-18.5%,nt,-7.9%,19.6%
CCC(=O)Nc1cccc(NC(=O)CSc2nnnn2Cc2ccccc2)c1,2.0,20µM*,-13.2%,-14.0%,4.8%,-0.9%[38.3 µM]
C/C(CC(=O)NCc1ccco1)=N\NC(=O)Cc1cccc2ccccc12,-1.0,12.6µM*,-11.4%,-9.8%,6.8%,1.5%[38.3 µM]
CCN(CC)C(=O)CSC1=C(C#N)C(c2ccco2)C(C(=O)OCCOC)=C(C)N1 (configuration not stated),nt,?,?,nt,8.6%,9.1%
Cc1ccc(O)c(-c2cc3ccccc3[nH]2)c1,-11.0,?,?,-7.2%[10 µM],1.4%,4.7%[38.3 µM]
CCOC(=O)/C(=C\c1cccnc1)C(=O)c1cc(C(C)=O)c(Nc2ccccc2)s1,10.1,?,20µM*,-34.5%,?,42.6%[38.3 µM]
C=CCOc1c(Cl)cc(CNc2ccc(N(C)C)cc2)cc1OC,34.3,2µM*,?,?,-2.3%,154.4%[38.3 µM]
CCOC(=O)CSC1=C(C#N)C(c2sccc2C)C(C(C)=O)=C(C)N1 (configuration not stated),5.5,22.4µM*,-14.5%,6.3%,-10.3%,8.2%[38.3 µM]
